# Test results taken from PubChem BioAssay (EPA / NIEHS).
# Results filed as inconclusive are left out. A structure can be active in one record and inactive in another. Active and inactive are the calls of the source. Rule for the calls, unless noted: active = hit-call score of the fitted dose curve at least 0.9, where 1 is the maximum; inconclusive = response in the unintended direction; inactive = score below 0.9.
# How the values were obtained:
# [1] = biological target: Estrogen receptor (Homo sapiens) (UniProt P03372); test: CCTE_Deisenroth_AIME_384WELL_LUC_Active: CCTE's 384-well Estrogen Receptor Transactivation Assay with AIME metabolic competence (ERTA luciferase; metabolism positive), Deisenroth Lab (AID 2284030)
# Chain of Estrogen receptor (Homo sapiens) (P03372 whole entry, looked up): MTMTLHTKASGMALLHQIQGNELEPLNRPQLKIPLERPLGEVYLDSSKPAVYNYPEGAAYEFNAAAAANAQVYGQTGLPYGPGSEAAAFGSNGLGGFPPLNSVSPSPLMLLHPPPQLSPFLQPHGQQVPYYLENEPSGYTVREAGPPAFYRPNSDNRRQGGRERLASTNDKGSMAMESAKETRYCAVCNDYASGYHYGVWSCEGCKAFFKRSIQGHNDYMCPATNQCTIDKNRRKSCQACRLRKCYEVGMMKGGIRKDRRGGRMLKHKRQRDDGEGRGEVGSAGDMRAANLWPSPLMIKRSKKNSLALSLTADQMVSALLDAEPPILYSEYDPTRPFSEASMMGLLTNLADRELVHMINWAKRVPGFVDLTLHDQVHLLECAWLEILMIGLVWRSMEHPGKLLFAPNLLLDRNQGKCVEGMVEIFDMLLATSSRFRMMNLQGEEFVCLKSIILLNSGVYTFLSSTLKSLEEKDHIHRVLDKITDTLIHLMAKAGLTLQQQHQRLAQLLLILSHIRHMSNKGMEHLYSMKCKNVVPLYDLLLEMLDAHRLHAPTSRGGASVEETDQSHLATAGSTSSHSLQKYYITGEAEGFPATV
# Method in brief: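 Estrogenic luciferase signal in VM7Luc4E2 cells is measured at 24 hour, after chemicals have been preconditioned 2 hours with PB/BNF-induced rat hepatic S9 in alginate. Gain of signal is fitted relative to 17beta-estradiol, across 0.002 - 200 uM.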
# [2] = CCTE_Shafer_MEA_dev_firing_rate_mean: CCTE's Neural Network Formation Assay for Mean Firing Rate, Shafer Lab (AID 2284031; active = hit-call score of the fitted dose curve at least 0.9, where 1 is the maximum; inactive = score below 0.9;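 for AC50: curve fitted for loss of firing so AC50 reflects decreased mean firing rate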)
# Method in brief: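 Steps: seed rat cortical cells (1.5 x 10^5/well) with laminin on PEI-coated MEA; dose day 0; record DIV 5/7/9/12, full media and compound exchange after DIV 5 and 9 recordings; compute well-mean firing rate AUC.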
# [3] = CCTE_Deisenroth_AIME_384WELL_CTox_Active: Cytotoxicity Assessment (CTOX) in CCTE's 384-well Estrogen Receptor Transactivation Assay with AIME metabolic competence (metabolism positive), Deisenroth Lab (AID 2284037);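 note: chemicals first conditioned 2 h by alginate-bound induced rat liver S9 before cells; activity means signal loss indicating cell death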
# Method in brief: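 VM7Luc4E2 breast cells received medium pre-incubated 2 h with chemical over alginate microspheres holding induced male Sprague Dawley rat liver S9; viability read 24 h later by protease-substrate fluorescence. Loss of signal, bidirectional fit, 0.002–200 uM.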
# [4] = biological target: Estrogen receptor (Homo sapiens) (UniProt P03372); test: CCTE_Deisenroth_AIME_384WELL_LUC_Inactive: CCTE's 384-well Estrogen Receptor Transactivation Assay without AIME metabolic competence (ERTA luciferase; metabolism negative), Deisenroth Lab (AID 2284038);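 note: hits raise estrogen receptor luciferase signal so potencies reflect agonists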
# Method in brief: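 VM7Luc4E2 ER transactivation, luciferase bioluminescence after 24 h, using medium pre-incubated 2 h with S9-free alginate microspheres. Concentrations 0.002–200 uM; gain of signal fitted relative to 17beta-estradiol.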
# [5] = CCTE_Deisenroth_AIME_384WELL_CTox_Inactive: Cytotoxicity Assessment (CTOX) in CCTE's 384-well Estrogen Receptor Transactivation Assay without AIME metabolic competence (metabolism negative), Deisenroth Lab (AID 2284039);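 note: cell viability via live-cell protease substrate cleaved to fluorescent probe; cells exposed 24 h to medium preincubated 2 h with alginate-water beads without S9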
# Method in brief: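 VM7Luc4E2 human breast cells received conditioned medium from a 2 h incubation of chemical with alginate-water microspheres (no S9), then were exposed 24 h. Viability was read as protease-substrate cleavage to a fluorescent probe; loss of signal was fitted bidirectionally over 0.002–200 uM.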
# [6] = CCTE_Shafer_MEA_dev_active_electrodes_number: CCTE's Neural Network Formation Assay for Number of Active Electrodes, Shafer Lab (AID 2284040);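 for AC50: potency for loss of active electrodes versus DMSO so lower counts are hits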
# Method in brief: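 Counts electrodes per well firing at least 5 spikes/min, recorded on days 5, 7, 9 and 12 in rat cortical cultures dosed continuously from plating (treatment refreshed DIV 5, 9). Value is the area under the curve over recordings, fitted downward relative to DMSO.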
# [7] = biological target: Estrogen receptor (Homo sapiens) (UniProt P03372); test: CCTE_Deisenroth_AIME_384WELL_LUC_Shift: CCTE's 384-well Estrogen Receptor Transactivation Assay with AIME metabolic competence data shift (ERTA luciferase; difference in metabolism positive and negative), Deisenroth Lab (AID 2284041; active = hit-call score of the fitted dose curve at least 0.9, where 1 is the maximum; inactive = score below 0.9;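 note: shift is response with S9 minus without S9 so positive means metabolism raised ER signal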)
# Method in brief: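 Here, parent compounds undergo 2 h phase I metabolism by PB/BNF-induced rat S9 before 24 h transactivation in VM7Luc4E2 cells; the curve models S9-positive minus S9-negative response over a 10-point series.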
# [8] = CCTE_Shafer_MEA_dev_burst_rate: CCTE's Neural Network Formation Assay for Burst Rate, Shafer Lab (AID 2284042; active = hit-call score of the fitted dose curve at least 0.9, where 1 is the maximum; inactive = score below 0.9;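 for AC50: potency for loss of burst rate below DMSO control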)
# Method in brief: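 Rat primary cortical cultures on PEI/laminin MEA; compound from plating, re-dosed at DIV 5, 9 media change. Single-electrode bursts/recording length, well mean of active electrodes; AUC over DIV 5–12 recordings; loss-of-signal vs DMSO.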
# [9] = CCTE_Shafer_MEA_dev_bursting_electrodes_number: CCTE's Neural Network Formation Assay for Number of Bursting Electrodes, Shafer Lab (AID 2284043);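 for AC50: potency is for loss of bursting electrodes relative to DMSO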
# Method in brief: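 Counted: electrodes with burst rate ≥1 per 2 min in each well. Cells: primary rat cortex, 1.5 x 10^5/well, on 16-electrode MEA wells. Exposure: DIV 0–12, compound renewed DIV 5 and 9. Recording days 5, 7, 9, 12; AUC vs DMSO baseline.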
# [10] = CCTE_Deisenroth_AIME_96WELL_CTox_Inactive: Cytotoxicity Assessment (CTOX) in CCTE's 96-well Estrogen Receptor Transactivation Assay without AIME metabolic competence (metabolism negative), Deisenroth Lab (AID 2284029)
# Method in brief: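 Metabolism-negative mode: alginate-water lids without rat S9, 2 h pre-incubation of 10-point series (0.002 - 200 uM). Conditioned medium on VM7Luc4E2 cells 24 h; loss of fluorescent live-cell protease signal marks cytotoxicity.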
smiles,measurement,setting,value
Cc1cc(=O)[nH]c(=S)[nH]1,outcome,[1],inactive
same,outcome,[2],inactive
same,outcome,[3],inactive
same,outcome,[4],inactive
same,outcome,[5],inactive
same,outcome,[6],inactive
same,outcome,[7],inactive
same,outcome,[8],inactive
same,AC50,[9],10 µM (active)
COc1cc(C=O)ccc1O,outcome,[1],inactive
same,outcome,[3],inactive
same,outcome,[4],inactive
same,outcome,[7],inactive
CC1=C(/C=C/C(C)=C/C=C/C(C)=C/CO)C(C)(C)CCC1,outcome,[1],inactive
same,outcome,[4],inactive
same,outcome,[5],inactive
same,outcome,[7],inactive
CC1(C)NC(=O)NC1=O,outcome,[1],inactive
same,outcome,[3],inactive
same,outcome,[4],inactive
same,outcome,[5],inactive
same,outcome,[7],inactive
Cc1ccc(N(C)C)cc1,outcome,[1],inactive
same,outcome,[3],inactive
same,outcome,[4],inactive
same,outcome,[5],inactive
same,outcome,[7],inactive
COc1ccc(C)cc1N,outcome,[1],inactive
same,outcome,[4],inactive
same,outcome,[7],inactive
CCOc1ccc2c(c1)C(C)=CC(C)(C)N2,AC50,[1],34.5 µM (active)
same,outcome,[3],inactive
same,outcome,[4],inactive
same,outcome,[5],inactive
CCCc1cc(=O)[nH]c(=S)[nH]1,outcome,[1],inactive
same,outcome,[2],inactive
same,outcome,[3],inactive
same,outcome,[4],inactive
same,outcome,[5],inactive
same,AC50,[6],22.9 µM (active)
same,outcome,[6],inactive
same,outcome,[7],inactive
same,outcome,[8],inactive
same,AC50,[9],23.2 µM (active)
Cc1cccc([N+](=O)[O-])c1C,outcome,[1],inactive
same,outcome,[3],inactive
same,outcome,[4],inactive
same,outcome,[5],inactive
same,outcome,[7],inactive
COc1cccc2c1C(=O)c1c(O)c3c(c(O)c1C2=O)C[C@@](O)(C(=O)CO)C[C@@H]3O[C@H]1C[C@H](N)[C@H](O)[C@H](C)O1,AC50,[10],68.2 µM (active)
NCCO,outcome,[1],inactive
same,outcome,[3],inactive
same,outcome,[4],inactive
same,outcome,[5],inactive
same,outcome,[7],inactive
Cc1ccc(C)c(C)c1,outcome,[4],inactive
same,outcome,[7],inactive
CC1(C)CC(N=C=O)CC(C)(CN=C=O)C1 (stereo not given),outcome,[1],inactive
same,outcome,[4],inactive
same,outcome,[7],inactive
Nc1ccc2c(c1)C(=O)c1ccccc1C2=O,AC50,[1],72.1 µM (active)
same,outcome,[3],inactive
same,AC50,[4],11.2 µM (active)
same,AC50,[7],3.51 µM (active)
OC[C@@H](O)[C@@H](O)[C@H](O)[C@H](O)CO,outcome,[2],inactive
same,outcome,[6],inactive
same,outcome,[8],inactive
same,outcome,[9],inactive
O=c1[nH]cc(F)c(=O)[nH]1,outcome,[1],inactive
same,AC50,[2],4.24 µM (active)
same,outcome,[4],inactive
same,outcome,[5],inactive
same,AC50,[6],2.59 µM (active)
same,outcome,[7],inactive
same,AC50,[8],1.58 µM (active)
same,AC50,[9],1.39 µM (active)
CNCc1cc(F)ccc1Oc1ccc(Cl)c(Cl)c1,outcome,[1],inactive
same,outcome,[3],inactive
same,AC50,[5],19.8 µM (active)
same,outcome,[7],inactive
C[Si]1(C)O[Si](C)(C)O[Si](C)(C)O[Si](C)(C)O1,outcome,[1],inactive
same,outcome,[2],inactive
same,outcome,[4],inactive
same,outcome,[5],inactive
same,outcome,[6],inactive
same,outcome,[7],inactive
same,outcome,[8],inactive
same,outcome,[9],inactive
CCCCOC(=O)CCCCCCCCC(=O)OCCCC,outcome,[1],inactive
same,outcome,[3],inactive
same,outcome,[4],inactive
same,outcome,[5],inactive
same,outcome,[7],inactive
Cc1ccc(C(C)C)c(O)c1,outcome,[1],inactive
same,outcome,[4],inactive
same,outcome,[7],inactive
CC(=O)Oc1ccccc1C(=O)O,outcome,[1],inactive
same,outcome,[2],inactive
same,outcome,[4],inactive
same,outcome,[6],inactive
same,outcome,[7],inactive
same,outcome,[8],inactive
FC(F)(F)C(F)(F)C(F)(F)C(F)(F)C(F)(F)C(F)(F)CCI,outcome,[2],inactive
same,outcome,[6],inactive
same,outcome,[8],inactive
same,outcome,[9],inactive
Cc1ccc2ncccc2c1,outcome,[1],inactive
same,outcome,[3],inactive
same,outcome,[4],inactive
same,outcome,[7],inactive
COc1cc(/C=C/C(=O)CC(=O)/C=C/c2ccc(O)c(OC)c2)ccc1O,AC50,[10],93.8 µM (active)
CCCCCCCCCCCCCCCCCC(=O)O,outcome,[1],inactive
same,outcome,[3],inactive
same,outcome,[4],inactive
same,outcome,[5],inactive
same,outcome,[7],inactive
CCNc1cccc(C)c1,outcome,[1],inactive
same,outcome,[4],inactive
same,outcome,[5],inactive
same,outcome,[7],inactive
